Results as given in PubChem BioAssay (EPA / NIEHS).
Values joined by “and” are separate entries in the source; they are usually repeats but may differ in a detail not shown here. Identical values can stand only once. More than one record can exist for a structure, and the calls need not agree. Active and inactive are the calls of the source. The calls were made as follows: active = hit-call score of the fitted dose curve at least 0.9, where 1 is the maximum; inactive = score below 0.9.

System: not listed separately
Experiment: ATG_Oct_MLP_CIS: Attagene CIS-FACTORIAL HepG2 Assay for human Octamer-Binding Transcription Factor (Oct) (AID 2282993)
Conditions: HepG2 Attagene cis-factorial Oct reporter, mRNA; actives raise or lower the signal
In short: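 Read-out: reporter mRNA via RT-PCR plus capillary electrophoresis of 6-FAM-labelled fragments. Transiently transfected HepG2, 24 h exposure, endogenous TF activity on cis elements. Gain or loss of signal fitted relative to DMSO.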

Compound | outcome | AC50
O=C(CBr)OCc1ccccc1 | inactive | 
N#Cc1ccc(O)cc1 | inactive | 
CO/N=C(/C(=O)OC)c1ccccc1COc1ccccc1C |  | 21.9 µM (active)
O=P(OCC(Br)CBr)(OCC(Br)CBr)OCC(Br)CBr (configuration not stated) | inactive | 
Oc1ccc(I)cc1 | inactive | 
CCCCN(CC)C(=O)SCCC | inactive | 
Cn1[nH]nnc1=S | inactive | 
CC(=O)c1ccc(-c2ccccc2)cc1 | inactive | 
C=C(C)C(=O)OCC1CO1 (configuration not stated) | inactive | 
CCCCCCCc1ccc(O)cc1 | inactive | 
COC(=O)C(F)(F)C(F)(F)OC(F)(C(F)(F)F)C(F)(F)OC(F)=C(F)F (configuration not stated) | inactive | 

Target: Cellular tumor antigen p53 (Homo sapiens) (UniProt P04637)
Sequence (P04637 whole entry, looked up): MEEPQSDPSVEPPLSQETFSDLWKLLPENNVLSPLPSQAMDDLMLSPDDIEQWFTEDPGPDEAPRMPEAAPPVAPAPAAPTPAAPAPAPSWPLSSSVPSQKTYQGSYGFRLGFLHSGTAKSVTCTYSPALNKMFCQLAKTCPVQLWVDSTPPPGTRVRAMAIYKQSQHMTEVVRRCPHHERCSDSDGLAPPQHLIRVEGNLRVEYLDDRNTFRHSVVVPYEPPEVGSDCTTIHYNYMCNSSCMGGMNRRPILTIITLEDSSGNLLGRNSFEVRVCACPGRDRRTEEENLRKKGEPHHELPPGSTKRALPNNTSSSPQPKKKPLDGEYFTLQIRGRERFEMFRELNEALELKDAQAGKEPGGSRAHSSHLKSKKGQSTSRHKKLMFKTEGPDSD
Experiment: ATG_p53_CIS: Attagene CIS-FACTORIAL HepG2 Assay for human p53 Transcription Factor (AID 2282994)
Conditions: HepG2 p53 cis-element reporter, Attagene mRNA; actives raise or lower the signal
In short: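 Read-out: reporter mRNA by RT-PCR plus capillary electrophoresis with fluorescence detection. Human HepG2 liver cells carried transfected multi-reporter cis-element constructs, dosed 24 h. Gain or loss of signal fitted bidirectionally against DMSO control.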

Compound | outcome | AC50
O=[N+]([O-])c1cc(Cl)ccc1Cl | inactive | 
FC(F)(F)c1ccc(Cl)cc1 | inactive | 
CC(O)C(F)(F)C(F)(F)F (configuration not stated) | inactive | 
Clc1ccc(Oc2ccccc2)cc1 | inactive | 
O=C(O)C(F)(F)C(F)(F)C(=O)O | inactive | 
O=S1(=O)OCC2C(CO1)C1(Cl)C(Cl)=C(Cl)C2(Cl)C1(Cl)Cl (configuration not stated) |  | 18.3 µM (active)
CNC(=O)Oc1ccc(N(C)C)c(C)c1 | inactive | 
O=c1[nH]c2ccccc2c(=O)o1 | inactive | 
O=NN1CCCC1 | inactive | 
COC(N)=O | inactive | 
c1ccc(OP(Oc2ccccc2)Oc2ccccc2)cc1 | inactive | 
CC(C)CBr | inactive | 
CCCCc1ccc(O)cc1 | inactive | 
OCC(F)(F)OC(F)(F)C(F)(F)OC(F)(F)C(F)(F)OC(F)(F)F | inactive | 76.8 µM (active)
NNC(N)=S | inactive | 
C/C(=N\NC(=O)Nc1cc(F)cc(F)c1)c1ncccc1C(=O)O | inactive | 
CC(O)C#N (configuration not stated) | inactive | 
N#C/C=C/c1ccccc1 | inactive | 
CC(=O)CCc1ccc2c(c1)OCO2 | inactive | 

Compound | outcome | AC50
C=CC(=O)OCC(F)(F)C(F)F |  | 206 µM (active)
O=S(=O)(F)C(F)(F)C(F)(F)C(F)(F)C(F)(F)C(F)(F)C(F)(F)C(F)(F)C(F)(F)F | inactive | 
Oc1ccccc1Br | inactive | 
CC1=C(C(=O)Nc2ccccc2)S(=O)(=O)CCO1 |  | 58 µM (active)
O=S(=O)(c1ccc(O)cc1)c1ccc(O)cc1 | inactive | 
Cc1ccc(C(=O)Cl)cc1 | inactive | 
CCN(CC)C1CCCCC1 | inactive | 
Cc1cc(C)c(C(=O)P(=O)(c2ccccc2)c2ccccc2)c(C)c1 | inactive | 
CC1(C)CN=C(NN=C(/C=C/c2ccc(C(F)(F)F)cc2)/C=C/c2ccc(C(F)(F)F)cc2)NC1 | inactive | 
O=C(CBr)OCc1ccccc1 | inactive | 
N#Cc1ccc(O)cc1 | inactive | 
CO/N=C(/C(=O)OC)c1ccccc1COc1ccccc1C | inactive | 
O=P(OCC(Br)CBr)(OCC(Br)CBr)OCC(Br)CBr (configuration not stated) | inactive | 
Oc1ccc(I)cc1 | inactive | 
CCCCN(CC)C(=O)SCCC | inactive | 
Cn1[nH]nnc1=S | inactive | 
CC(=O)c1ccc(-c2ccccc2)cc1 | inactive | 
C=C(C)C(=O)OCC1CO1 (configuration not stated) | inactive | 
COC(=O)C(F)(F)C(F)(F)OC(F)(C(F)(F)F)C(F)(F)OC(F)=C(F)F (configuration not stated) | inactive | 12.7 µM (active)

Read-out: not listed separately
Experiment: BSK_3C_TissueFactor: BioMAP Diversity Plus: 3C Assay for Tissue Factor Biomarker Activity (AID 2282997)
Conditions: BioMAP 3C HUVEC, tissue factor biomarker readout; actives raise or lower the signal
In short: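 Cells used were primary human umbilical vein endothelial cells. They were dosed with chemical, and after 24 h Tissue Factor was quantified by ELISA. Curves were fitted bidirectionally with DMSO as baseline.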

Compound | outcome | AC50
CC(O)C(F)(F)C(F)(F)F (configuration not stated) | inactive | 
O=C(O)C(F)(F)C(F)(F)C(=O)O | inactive | 
O=S1(=O)OCC2C(CO1)C1(Cl)C(Cl)=C(Cl)C2(Cl)C1(Cl)Cl (configuration not stated) | inactive | 
c1ccc(OP(Oc2ccccc2)Oc2ccccc2)cc1 | inactive | 
OCC(F)(F)OC(F)(F)C(F)(F)OC(F)(F)C(F)(F)OC(F)(F)F |  | 30 µM (active) and 47.3 µM (active)
C=CC(=O)OCC(F)(F)C(F)F | inactive | 24.6 µM (active)
O=S(=O)(F)C(F)(F)C(F)(F)C(F)(F)C(F)(F)C(F)(F)C(F)(F)C(F)(F)C(F)(F)F | inactive | 
O=P(OCC(Br)CBr)(OCC(Br)CBr)OCC(Br)CBr (configuration not stated) | inactive | 
CCCCCCCc1ccc(O)cc1 |  | 38 µM (active)
COC(=O)C(F)(F)C(F)(F)OC(F)(C(F)(F)F)C(F)(F)OC(F)=C(F)F (configuration not stated) | inactive | 

Read-out: not listed separately
Experiment: BSK_3C_uPAR: BioMAP Diversity Plus: 3C Assay for Urokinase-type plasminogen activator receptor (uPAR) Biomarker Activity (AID 2282998)
Conditions: BioMAP 3C HUVEC, uPAR biomarker ELISA; actives raise or lower the signal
In short: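 HUVEC primary cells; 24 h post-dose; uPAR by ELISA; gain or loss of signal fitted bidirectionally vs DMSO baseline.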

Compound | outcome | AC50
CC(O)C(F)(F)C(F)(F)F (configuration not stated) | inactive | 
O=C(O)C(F)(F)C(F)(F)C(=O)O | inactive | 
O=S1(=O)OCC2C(CO1)C1(Cl)C(Cl)=C(Cl)C2(Cl)C1(Cl)Cl (configuration not stated) |  | 20 µM (active)
c1ccc(OP(Oc2ccccc2)Oc2ccccc2)cc1 | inactive | 
OCC(F)(F)OC(F)(F)C(F)(F)OC(F)(F)C(F)(F)OC(F)(F)F |  | 43.9 µM (active) and 46.4 µM (active)
C=CC(=O)OCC(F)(F)C(F)F | inactive | 
O=S(=O)(F)C(F)(F)C(F)(F)C(F)(F)C(F)(F)C(F)(F)C(F)(F)C(F)(F)C(F)(F)F | inactive | 
O=P(OCC(Br)CBr)(OCC(Br)CBr)OCC(Br)CBr (configuration not stated) |  | 17.4 µM (active)
CCCCCCCc1ccc(O)cc1 |  | 38.2 µM (active)
COC(=O)C(F)(F)C(F)(F)OC(F)(C(F)(F)F)C(F)(F)OC(F)=C(F)F (configuration not stated) | inactive | 
